{"source": "PubChem BioAssay AID1851", "about": "(National Center for Advancing Translational Sciences (NCATS), 2009)", "note": "Among all 16,000 compounds or so, about 5,700 (36%) were called active. Not shown: some 24% with an inconclusive outcome. Some of the results follow. Unmarked numbers belong to inactive results. Calls come from the whole dose curve; as a rule, active = well fitted curve in the direction sought with a large enough effect; inconclusive = small, poorly fitted or top-dose-only effect, or effect the other way; inactive = no such curve, though single readings can be large or run the other way. % is set by controls: 0 for no effect and ±100 for the full control effect.", "data": [{"target": "Cytochrome P450 1A2 (Homo sapiens) (UniProt P05177)", "sequence (P05177 whole entry, looked up)": "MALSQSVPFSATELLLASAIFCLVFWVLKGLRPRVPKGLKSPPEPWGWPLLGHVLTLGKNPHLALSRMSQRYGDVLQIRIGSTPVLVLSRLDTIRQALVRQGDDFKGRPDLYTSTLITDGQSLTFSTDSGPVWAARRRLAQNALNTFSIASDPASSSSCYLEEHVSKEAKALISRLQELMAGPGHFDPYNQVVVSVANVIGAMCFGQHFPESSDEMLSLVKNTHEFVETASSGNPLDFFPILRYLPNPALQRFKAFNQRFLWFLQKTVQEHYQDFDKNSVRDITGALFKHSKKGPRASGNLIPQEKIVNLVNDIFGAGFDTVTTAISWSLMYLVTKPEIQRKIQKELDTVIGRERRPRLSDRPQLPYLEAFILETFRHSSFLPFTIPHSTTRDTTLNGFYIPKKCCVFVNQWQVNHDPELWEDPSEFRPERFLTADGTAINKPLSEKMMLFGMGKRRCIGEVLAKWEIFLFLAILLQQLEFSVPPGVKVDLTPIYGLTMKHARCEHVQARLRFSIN", "assay": "Cytochrome panel assay with activity outcomes", "conditions": "recombinant CYP, pro-luciferin dealkylation, luminescence, p450-cyp1a2; series mostly up to 57.1 µM", "values": [{"smiles": "Cn1c(N)c(N=Nc2ccc(S(N)(=O)=O)cc2)c(=O)n(C)c1=O", "activity, negative = inhibition": "-12.8% [at 2.29 µM]"}, {"smiles": "CCN1CCC[C@H]1CNC(=O)c1c(OC)ccc(Br)c1OC", "AC50": "inactive"}, {"smiles": "CCOC(=O)C1=C(C)N=C2c3ccccc3C(=O)C2C1c1ccc(C)cc1", "note": "(stereo not drawn)", "AC50": "3.16 µM (active)"}, {"smiles": "c1ccc2c(c1)ncn2-c1ncnc2sc3c(c12)CCCC3", "AC50": "5.62 µM (active)"}, {"smiles": "c1cc2c(cc1C(N1CCNCC1)N1CCNCC1)OCO2", "activity, negative = inhibition": "-3.03% [at 2.29 µM]"}, {"smiles": "CC(=O)Nc1cccc(C(=O)OCc2ccc(C(=O)Oc3ccc(Cl)cc3)cc2)c1", "AC50": "inactive"}, {"smiles": "N#CCCn1c(=O)c(-c2cc(F)cc(F)c2)nc2cnc(OCc3ccccc3)nc21", "AC50": "6.31 µM (active)"}, {"smiles": "COCCn1c(=O)c(C)nc2cnc(N3CCN(C)CC3)nc21", "AC50": "15.8 µM (active)"}, {"smiles": "Cc1oc(C(C)(C)C)cc1C(=O)Nc1cccc(/C=C/C(=O)O)c1", "AC50": "inactive"}, {"smiles": "O/N=C/c1ccccc1OCc1ccc(Cl)cc1", "AC50": "2.24 µM (active)"}, {"smiles": "Cc1ccc(Nc2c([N+](=O)[O-])ccc3c2=NC2(CCCCC2)N=3)cc1", "AC50": "15.8 µM (active)"}, {"smiles": "Cc1cc(Cl)ccc1NC(=O)CN1CCC(C(O)(c2ccccc2)c2ccccc2)CC1", "AC50": "inactive"}, {"smiles": "Cc1ccc(C(=O)O[C@@H](C(=O)O)[C@@H](OC(=O)c2ccc(C)cc2)C(=O)O)cc1", "note": "(tested in a mixture with another compound)", "AC50": "inactive"}, {"smiles": "O=S(Cc1ccccc1)CC(O)(c1ccccc1)c1ccccc1", "note": "(stereo not drawn)", "AC50": "inactive"}, {"smiles": "COCCn1c(=O)c(-c2cn(C)c3ccccc23)nc2cncnc21", "AC50": "0.398 µM (active)"}, {"smiles": "COc1ccccc1-c1nc(NCc2cnc(C)cn2)c2ccccc2n1", "AC50": "5.01 µM (active)"}, {"smiles": "Cc1ccc(NC(=O)C2CC(=O)n3c(nc4ccccc43)N2)cc1", "note": "(stereo not drawn)", "AC50": "inactive"}, {"smiles": "O=c1ccn(-c2cccc(C(F)(F)F)c2)nc1-c1ccn(-c2ccccc2F)n1", "AC50": "5.62 µM (active)"}, {"smiles": "O=S(=O)(NCc1cc(-c2ccccc2)no1)c1ccc(Cl)cc1", "AC50": "7.08 µM (active)"}, {"smiles": "Cc1ccccc1-c1cncnc1NCc1ccccc1", "AC50": "12.6 µM (active)"}, {"smiles": "Cc1c(NC(=O)NC(C)N2C(=O)C3C4C=CC(C4)C3C2=O)c(=O)n(-c2ccccc2)n1C", "note": "(stereo not drawn)", "AC50": "inactive"}, {"smiles": "O=C(O)c1c2c(c(O)c3c1CN(C1CCCCC1)CO3)OCN(C1CCCCC1)C2", "activity, negative = inhibition": "3.18% [at 11.4 µM]"}, {"smiles": "COc1ccc(-n2c(=S)[nH]c3cc(C(=O)NCCCN4CCCC4=O)ccc3c2=O)cc1", "AC50": "25.1 µM (active)"}, {"smiles": "COc1ccc(C(=O)O/N=C/c2ccc(S(=O)c3ccc(Cl)cc3)nc2)cc1", "note": "(stereo not drawn)", "AC50": "inactive"}, {"smiles": "CN(C)Cc1ccccc1-c1nccc(NC2CC2)n1", "AC50": "1.58 µM (active)"}, {"smiles": "Cc1cc2nnc(SCCCCN3C(=O)c4ccccc4C3=O)n2c2ccccc12", "AC50": "15.8 µM (active)"}, {"smiles": "Cc1noc(C)c1-c1ccc2ncnc(NCc3ccccc3)c2c1", "AC50": "3.16 µM (active)"}, {"smiles": "CC(C)(C)NC[C@H](O)COc1cccc2[nH]c(=O)[nH]c12", "AC50": "inactive"}, {"smiles": "O=C(Nc1cccc(F)c1)N1CC2(CCN(C(=O)c3cc(C(F)(F)F)cc(C(F)(F)F)c3)CC2)C1", "AC50": "inactive"}, {"smiles": "Cc1ccc(OCCCC(=O)Nc2ccccc2C(F)(F)F)cc1", "AC50": "4.47 µM (active)"}, {"smiles": "CCOc1ccccc1Oc1c(C)oc2cc(OC(=O)c3ccco3)ccc2c1=O", "AC50": "inactive"}, {"smiles": "CN(C)/C=C/C(=O)c1ccc(Cl)cc1", "AC50": "4.47 µM (active)"}, {"smiles": "CCOc1ccc(NC(=S)N(Cc2ccc(Cl)cc2)Cc2ccco2)cc1", "AC50": "3.55 µM (active)"}, {"smiles": "NC(=O)C1CCN(C(=O)OCc2ccccc2)CC1", "AC50": "inactive"}, {"smiles": "Cc1cc(N)c2ccccc2[n+]1CCCCCCCCCCCCCC[n+]1c(C)cc(N)c2ccccc21", "AC50": "inactive"}, {"smiles": "CCN1CCC[C@H]1CNC(=O)c1cc(S(N)(=O)=O)ccc1OC", "AC50": "inactive"}, {"smiles": "CN=C1S/C(=C\\c2ccc(Sc3ccc(Cl)cc3)o2)C(=O)N1C", "AC50": "3.55 µM (active)"}, {"smiles": "CCc1cc2c(Sc3nc4ccccc4s3)ncnc2s1", "AC50": "1.58 µM (active)"}, {"smiles": "COC(=O)C1=C(CSc2nncn2C)NC(=O)NC1c1ccc(F)cc1", "note": "(stereo not drawn)", "AC50": "inactive"}, {"smiles": "O=C(O)CCC(=O)N1CCOc2ccc(Cl)cc21", "AC50": "inactive"}, {"smiles": "COC(=O)CNC(=O)CCCCC(=O)NCC(=O)OC", "AC50": "inactive"}, {"smiles": "CS(=O)(=O)Nc1cccc(-c2nc(N3CCOCC3)c3ccccc3n2)c1", "AC50": "5.01 µM (active)"}, {"smiles": "COc1ccc2oc(=O)c(NC(=O)C3CCCCC3)cc2c1", "AC50": "2.51 µM (active)"}, {"smiles": "O=C1[C@H]2[C@H]3[C@H](O)[C@H](O)C/C(=N/OC[C@@H](O)COCc4ccco4)[C@@H]3CC[C@@H]2C(=O)N1Cc1ccccc1", "activity, negative = inhibition": "11.1% [at 11.4 µM]"}, {"smiles": "CCOC(=O)c1cnn(CCOC(=O)C(C)(C)C)c1NC(=O)C(C)(C)C", "AC50": "inactive"}, {"smiles": "COc1ccc(-c2csc(N3C(=N)SCC3=O)n2)cc1", "AC50": "0.631 µM (active)"}, {"smiles": "COC(=O)N1CCC[C@@]2(CCN(C(=O)Nc3cccc(C#N)c3)C2)C1", "AC50": "inactive"}, {"smiles": "CCOC(=O)C1CCCN(c2ncnc3c2cnn3-c2ccc(Cl)cc2)C1", "note": "(stereo not drawn)", "AC50": "8.91 µM (active)"}, {"smiles": "COC(=O)[C@@]1(Cc2ccc(F)cc2)[C@@H]2[C@@H](CC(=O)[C@H]2CC(=O)C(=O)N(C)C)CN1C(=O)c1ccccc1", "AC50": "inactive"}, {"smiles": "O=C(O)C1CCN(c2c([N+](=O)[O-])cc(C(F)(F)F)cc2[N+](=O)[O-])CC1", "AC50": "inactive"}, {"smiles": "O=[N+]([O-])c1ccc(C=Nc2ccc(Cl)cc2Cl)s1", "AC50": "2 µM (active)"}, {"smiles": "C[C@H](NC(=O)/C(C#N)=C/c1ccc(O)c(O)c1)c1ccccc1", "AC50": "15.8 µM (active)"}, {"smiles": "O=[N+]([O-])c1cccnc1NCCNc1ncc(C(F)(F)F)cc1Cl", "AC50": "2 µM (active)"}, {"smiles": "CSc1nc(Cl)cc(N(CCO)CCO)n1", "AC50": "inactive"}, {"smiles": "FC(F)(F)c1nc(N2CCCC2)ncc1-c1nnnn1-c1ccccc1", "AC50": "inactive"}, {"smiles": "O=C(NCCNC[C@@H](O)COc1ccc(O)cc1)N1CCOCC1", "AC50": "inactive"}, {"smiles": "O=[N+]([O-])c1ccc2c(c1)Cc1cc(N=Cc3ccc4c(c3)OCO4)ccc1-2", "AC50": "0.794 µM (active)"}, {"smiles": "CCc1ccc(C(C(=O)NCc2ccc(OC)cc2)N(CCOC)C(=O)Cc2cccs2)cc1", "note": "(stereo not drawn)", "AC50": "inactive"}, {"smiles": "O=C(CN1CCN(CC(=O)Nc2ccccc2Cl)CC1)Nc1ccc2c(c1)OCCO2", "AC50": "inactive"}, {"smiles": "O=C(NCCCN1CCOCC1)c1cc(C(=O)C2CC2)c[nH]1", "AC50": "17.8 µM (active)"}, {"smiles": "COC(=O)c1c(C)nc2ccccc2c1C(=O)O", "AC50": "inactive"}, {"smiles": "O=C(c1cnccn1)N1CCC[C@@]2(CCN(Cc3cc(C(F)(F)F)cc(C(F)(F)F)c3)C2)C1", "AC50": "inactive"}, {"smiles": "COc1ccc(C(=O)N2CCC[C@@]3(CCN(Cc4ccc(C#N)cc4)C3)C2)cc1", "AC50": "inactive"}, {"smiles": "Cc1noc(C)c1-c1nccc(Nc2ccc(F)cc2)n1", "AC50": "0.398 µM (active)"}, {"smiles": "O=C(CC1C(=O)N(c2ccc(Cl)cc2)C(=S)N1CCc1ccncc1)Nc1ccc(F)cc1", "note": "(stereo not drawn)", "AC50": "5.01 µM (active)"}, {"smiles": "COC(=O)N1CCC2(CCCN(c3ccc(-c4ccccc4)cc3)C2)CC1", "AC50": "20 µM (active)"}, {"smiles": "Cc1cnn(CCC(=O)NNC(=S)Nc2ccc(F)cc2)c1", "AC50": "inactive"}, {"smiles": "O=C(N/N=C1/C[C@@H](O)[C@@H](O)[C@@H]2[C@H]3C(=O)N(c4ccc(F)cc4F)C(=O)[C@@H]3CC[C@H]12)OCc1ccccc1", "activity, negative = inhibition": "-2.59% [at 11.4 µM]"}, {"smiles": "C[C@H](N)C1CCC(C(=O)Nc2ccncc2)CC1", "note": "(stereo partly drawn)", "AC50": "inactive"}, {"smiles": "NC([N-]/N=C/c1ccccn1)=[S]=[Fe].O=S(=O)(O)O", "activity, negative = inhibition": "15.8% [at 2.29 µM]"}, {"smiles": "CCCCN1CCC(CCC(=O)c2cc(Cl)c(N)cc2OC)CC1", "AC50": "inactive"}, {"smiles": "O=C(COC(=O)COc1ccccc1)Nc1ccc(OC(F)(F)F)cc1", "AC50": "20 µM (active)"}, {"smiles": "O=C(NCCCN1CCC(Cc2ccccc2)CC1)C1CCN(S(=O)(=O)N2CCOCC2)CC1", "AC50": "inactive"}, {"smiles": "O=C(CSc1nnc(Cn2nnc3ccccc32)o1)Nc1cccc(Cl)c1", "AC50": "12.6 µM (active)"}, {"smiles": "COc1ncc2nc(-c3cc(F)cc(F)c3)c(=O)n(C3CC3)c2n1", "AC50": "1.58 µM (active)"}, {"smiles": "C/C(=N\\NC(=O)c1cccc(Br)c1)c1ccc(Br)cc1", "AC50": "0.282 µM (active)"}, {"smiles": "CCCCNC(=O)CSc1nc2ccccc2c(=O)n1CCNC(C)=O", "AC50": "inactive"}, {"smiles": "C#CCSc1nnc(-c2cc3c(C(F)(F)F)nn(C)c3s2)n1C", "AC50": "1.12 µM (active)"}, {"smiles": "O=C(CCN1C(=O)C2C3C=CC(C3)C2C1=O)Nc1c(F)cccc1F", "note": "(stereo not drawn)", "AC50": "inactive"}, {"smiles": "CCCC[C@H](CC)CN1CN(C[C@@H](CC)CCCC)CC(C)(N)C1", "activity, negative = inhibition": "-9.62% [at 25.6 µM]"}, {"smiles": "O=[N+]([O-])c1cc(Cl)cc2c1nc(NCCO)c1ccccc12", "AC50": "0.02 µM (active)"}, {"smiles": "COc1cccc(-c2nccc(NCc3cccc(C)c3)n2)c1", "AC50": "0.316 µM (active)"}, {"smiles": "COc1ccc(S(=O)(=O)N2CCCCCC2)cc1N(C)S(=O)(=O)c1ccc(Cl)cc1", "AC50": "inactive"}, {"smiles": "C[C@@H](C(=O)Nc1ccc2ccccc2c1)[C@H]1C[C@]1(C)[C@H](NS(=O)(=O)c1ccc2ccccc2c1)c1ccccc1", "AC50": "inactive"}, {"smiles": "COc1ccc(Oc2ncc3ncc(=O)n(C[C@H]4CCCO4)c3n2)cc1", "AC50": "6.31 µM (active)"}, {"smiles": "Cc1ccc(S(=O)(=O)N[C@H]2COC(=O)C/C=C\\[C@H](C)[C@@H](NS(=O)(=O)c3ccc(C)cc3)COC(=O)C/C=C\\[C@@H]2C)cc1", "activity, negative = inhibition": "-10.6% [at 11.4 µM]"}, {"smiles": "COc1cccc(-c2cc(NCc3cccs3)ncn2)c1", "AC50": "1.26 µM (active)"}, {"smiles": "N[C@H](C(=O)O)[C@@H](O)c1cnc[nH]1", "activity, negative = inhibition": "-2.61% [at 11.4 µM]"}, {"smiles": "c1cncc(-c2nccc(NCc3cccs3)n2)c1", "AC50": "0.2 µM (active)"}, {"smiles": "COc1ccccc1N/C(=N/S(=O)(=O)c1ccc(C)cc1)c1ccc(Cl)cc1", "AC50": "inactive"}, {"smiles": "CCOc1ccc(N(C(=O)/C=C/C(=O)Nc2cc(C)on2)C(C(=O)NC2CCCC2)c2ccccc2C)cc1", "note": "(stereo not drawn)", "AC50": "inactive"}, {"smiles": "Cc1cccc([C@@H]2CN(C)CCc3c2cc(O)c(O)c3Cl)c1", "AC50": "inactive"}, {"smiles": "O=C(O)CSc1ncccc1[N+](=O)[O-]", "activity, negative = inhibition": "2.52% [at 11.4 µM]"}]}]}
